Laboratory results reported in PubChem BioAssay AID504333 (National Center for Advancing Translational Sciences (NCATS), 2011).
About 16,000 (4.4%) of roughly 360,000 compounds were called active. Inconclusive results (about 9%) are left out. The call rests on the fitted dose curve; in most records, active means well fitted inhibition curve with a large enough effect; inconclusive means small, poorly fitted or top-dose-only effect; inactive means no such curve, though single readings can be large or run the other way. The list comes from a sample in which actives are over-represented; it also holds similar structures and randomly drawn compounds.

target: Bromodomain adjacent to zinc finger domain protein 2B (Homo sapiens) (UniProt Q9UIF8); assay: qHTS Assay for Inhibitors of BAZ2B; details: AlphaScreen BAZ2B-H3K14Ac peptide displacement; series mostly up to 114 µM; further: nearly all actives have a fitted effect of over 60% in size
Procedure, shortened: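 AlphaScreen luminescence quantifies BAZ2B engagement of H3K14Ac peptide; the protein and biotinylated peptide are both at 50 nM final, buffer PBS pH 7.4 with 0.01% Tween-20, all steps at room temperature.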
Potency means the concentration at half of the fitted maximal effect.

Bromodomain adjacent to zinc finger domain protein 2B (Homo sapiens), sequence (Q9UIF8 whole entry, looked up, the tested form may be a part): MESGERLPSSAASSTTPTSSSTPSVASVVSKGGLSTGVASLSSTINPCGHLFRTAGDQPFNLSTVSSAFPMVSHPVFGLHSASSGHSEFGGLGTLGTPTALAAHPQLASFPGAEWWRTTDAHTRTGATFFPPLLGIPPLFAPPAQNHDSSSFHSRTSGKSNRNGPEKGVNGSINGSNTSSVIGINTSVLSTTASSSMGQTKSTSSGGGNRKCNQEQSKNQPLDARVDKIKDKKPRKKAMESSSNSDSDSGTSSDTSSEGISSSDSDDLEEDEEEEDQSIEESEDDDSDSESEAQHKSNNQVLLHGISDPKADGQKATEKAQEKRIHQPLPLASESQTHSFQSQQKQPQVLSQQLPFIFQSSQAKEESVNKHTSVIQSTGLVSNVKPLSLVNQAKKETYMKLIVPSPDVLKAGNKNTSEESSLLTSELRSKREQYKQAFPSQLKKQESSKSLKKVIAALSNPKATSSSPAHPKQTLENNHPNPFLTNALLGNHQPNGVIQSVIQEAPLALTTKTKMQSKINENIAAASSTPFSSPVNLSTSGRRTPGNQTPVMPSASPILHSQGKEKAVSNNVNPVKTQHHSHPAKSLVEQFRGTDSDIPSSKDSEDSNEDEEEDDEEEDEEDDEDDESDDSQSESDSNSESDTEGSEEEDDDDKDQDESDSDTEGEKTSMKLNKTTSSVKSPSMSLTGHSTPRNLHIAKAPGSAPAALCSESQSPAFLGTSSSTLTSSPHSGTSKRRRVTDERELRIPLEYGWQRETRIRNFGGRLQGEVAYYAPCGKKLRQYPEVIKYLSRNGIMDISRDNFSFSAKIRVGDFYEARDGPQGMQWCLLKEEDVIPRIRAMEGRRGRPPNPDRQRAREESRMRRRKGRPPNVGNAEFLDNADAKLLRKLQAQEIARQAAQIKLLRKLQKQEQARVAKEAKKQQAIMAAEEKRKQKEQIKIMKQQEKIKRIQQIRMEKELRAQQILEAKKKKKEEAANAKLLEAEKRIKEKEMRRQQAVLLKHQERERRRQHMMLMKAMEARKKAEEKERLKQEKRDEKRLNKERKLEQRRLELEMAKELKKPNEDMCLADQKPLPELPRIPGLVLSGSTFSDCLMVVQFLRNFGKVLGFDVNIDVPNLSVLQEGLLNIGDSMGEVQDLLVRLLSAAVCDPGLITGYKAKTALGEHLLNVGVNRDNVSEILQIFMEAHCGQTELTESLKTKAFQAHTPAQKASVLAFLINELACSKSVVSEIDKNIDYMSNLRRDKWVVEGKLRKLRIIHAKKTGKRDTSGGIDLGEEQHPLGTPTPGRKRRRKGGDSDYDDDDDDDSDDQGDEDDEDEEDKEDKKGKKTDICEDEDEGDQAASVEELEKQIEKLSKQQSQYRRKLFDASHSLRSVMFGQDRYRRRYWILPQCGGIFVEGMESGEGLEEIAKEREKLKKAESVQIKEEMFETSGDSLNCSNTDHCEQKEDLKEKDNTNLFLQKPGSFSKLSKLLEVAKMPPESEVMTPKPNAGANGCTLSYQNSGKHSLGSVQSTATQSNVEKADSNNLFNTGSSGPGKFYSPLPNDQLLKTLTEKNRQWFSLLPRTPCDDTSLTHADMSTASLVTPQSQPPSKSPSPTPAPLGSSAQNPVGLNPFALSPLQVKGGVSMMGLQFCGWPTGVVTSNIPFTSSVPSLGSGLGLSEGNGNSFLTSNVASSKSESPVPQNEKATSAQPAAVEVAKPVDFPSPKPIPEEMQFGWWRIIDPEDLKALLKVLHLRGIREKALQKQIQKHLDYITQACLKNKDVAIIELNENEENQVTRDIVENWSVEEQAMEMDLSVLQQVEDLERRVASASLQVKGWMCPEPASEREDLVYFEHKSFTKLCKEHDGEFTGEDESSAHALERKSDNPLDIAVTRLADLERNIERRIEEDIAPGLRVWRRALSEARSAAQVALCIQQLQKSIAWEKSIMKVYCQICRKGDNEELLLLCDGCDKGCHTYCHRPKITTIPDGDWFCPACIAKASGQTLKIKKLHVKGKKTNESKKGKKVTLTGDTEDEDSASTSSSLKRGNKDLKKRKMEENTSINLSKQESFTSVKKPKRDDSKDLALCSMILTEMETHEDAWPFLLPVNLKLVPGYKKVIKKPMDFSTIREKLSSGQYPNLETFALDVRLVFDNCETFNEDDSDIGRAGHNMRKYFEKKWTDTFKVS

Potency, active:
Cc1cc(=O)n(C)c(=O)n1CCCNc1ccccc1 50.1 µM
CCOC(=O)C1=C(C)N=C2c3ccccc3C(=O)C2C1c1ccc(Br)cc1 (stereo not given) 22.4 µM
CCCc1nc2ccccc2c(=O)n1/N=C/c1ccc(O)c(O)c1 56.2 µM
COc1ccccc1-c1nnc(NC(=O)c2cccc(N3C(=O)CCC3=O)c2)o1 25.1 µM
COc1ccc(Cl)cc1NC(=O)CCS(=O)(=O)c1ccc(Br)cc1 8.91 µM
COc1ccc(OC)c2[nH]c(=O)c(CCNC(=O)C(=O)c3c[nH]c4ccccc34)cc12 56.2 µM
CC(=O)c1cc(-c2ccccc2)n(CCC(=O)NC2CCCCCC2)c1C 50.1 µM
O=c1c2c3c(sc2n(CCN2CCCC2)c(=O)n1Cc1ccccc1)CCCCC3 89.1 µM
Cn1c2ccccc2c(=O)c2c(=O)n(Cc3ccco3)c(COc3ccccc3)nc21 56.2 µM
COc1cc2c(cc1O)[C@H](Cc1ccc(Oc3cc(C[C@@H]4NCCc5cc(OC)c(O)cc54)ccc3O)cc1)NCC2 39.8 µM
COc1ccc(CCNC(=O)Cc2ccc(C)cc2)cc1OC 79.4 µM
O=C(CNC(=O)c1ccc2ccccc2c1)Nc1ncccc1O 50.1 µM
Clc1ccc(CSc2nncn3c2cc2occc23)cc1 44.7 µM
O=C(CSc1nc2ccccc2c(=O)[nH]1)Nc1nc(-c2ccc(Br)cc2)cs1 79.4 µM
Cc1cc(/C=N/NC(N)=O)c(C)n1C1CCCCC1 50.1 µM
c1ccc(CN2CCC(N=C3NN=C(c4ccc5c(c4)OCCO5)CS3)CC2)cc1 39.8 µM
CC(=O)N1C(=O)/C(=C2\SC(=S)N(NC(=O)c3ccc(O)cc3)C2=O)c2ccccc21 39.8 µM
COc1ccc(NC(C(=O)Nc2cccc(C(C)=O)c2)c2ccccc2)cc1 (stereo not given) 50.1 µM
CN(C)c1ccc(/C=C2\NC(=S)N(Cc3ccccc3)C2=O)cc1 28.2 µM

Potency, inactive:
Cc1ccc(Nc2nnc(SCC(=O)c3cc4ccccc4o3)s2)cc1C
COc1cc(C(=O)NCCS(=O)(=O)N2CCN(c3ccccc3)CC2)cc(OC)c1OC
CC(C)=C(NC(=O)c1ccccc1)C(=O)N/N=C(\C)c1ccccc1O
CC(C)(C)OC(=O)NNc1c2ccccc2nc2ccccc12
CN1OC(COC(=O)c2ccc(Cl)cc2)CC1c1ccccc1 (stereo not given)
O=C(Nc1ccc(F)cc1F)c1cnn(-c2ccc(F)cc2)c1-n1cccc1
Cc1ccc(Cn2c(CCCNC(=O)C3CCCCC3)nc3ccccc32)cc1
O=S(=O)(NC1CCCCC1N1CCN(c2ccccc2F)CC1)c1ccccc1 (stereo not given)
CCN1CCN(C2CCCCC2NS(=O)(=O)c2ccc(Cl)cc2)CC1 (stereo not given)
Cc1nc(N2CCOCC2)c2c(C(=O)NCc3cccc(Cl)c3)c(C)oc2n1
Cc1ccc(O)c(NC(=O)CCS(=O)(=O)c2nc(-c3ccc4c(c3)OCO4)cc(C(F)(F)F)n2)c1
O=C(CN1C(=O)C2C3CCC(C3)C2C1=O)Oc1ccc2ccccc2c1 (stereo not given)
Cc1ccccc1Nc1nc(N)nc(CSc2ccccc2)n1
COc1ccc(C(=O)CCc2ccccc2O)c(OC)c1
COC(=O)c1cc(S(=O)(=O)N2CCN(c3cc(Cl)ccc3C)CC2)c[nH]1
CCc1ccc(NC(=O)c2cc3c(=O)n(Cc4cccnc4)ccc3nc2C)cc1
COc1cc(Cl)c(S(=O)(=O)N2CCN(Cc3ccc4c(c3)OCO4)CC2)cc1Cl
O=C(CCn1ccc2cc(S(=O)(=O)N3CCCC3)ccc21)NCc1cccc(Cl)c1
O=C(O)c1c(CNCc2cccc(F)c2)c2ccccc2n1Cc1ccccc1
Cc1cnc(NC(=O)C2CCCC2)s1
CSc1ncc(C(=O)NCc2ccccc2Cl)c(C(F)(F)F)n1
Cc1cc(C)cc(NC(c2nnc(-c3cccc(F)c3)o2)c2ccc(F)cc2Cl)c1 (stereo not given)
O=[N+]([O-])c1ccc(F)cc1Oc1nc(-c2cccnc2)nc2ccccc12
COc1cc(CN(C(=O)c2ccccc2Br)c2ccccn2)cc(OC)c1OC
Cc1cccc(Cc2c(C)nc3nc(SCc4ccccc4Cl)nn3c2C)c1
CCOc1ccc(C(=O)c2cn(Cc3ccc(F)cc3)c3ccc(F)cc3c2=O)cc1
Cc1cccc(N2CCN(Cc3c(C)n(C)n(-c4ccccc4)c3=O)CC2)c1C
Cc1ccccc1CNC(=O)C1CCCN(S(=O)(=O)N(C)c2ccc(F)cc2)C1 (stereo not given)
COc1ccc(Cl)cc1NC(=O)CN(C)CC(=O)Nc1ccc2c(c1)OCO2
COc1cccc(NC(=O)CSC2=Nc3ccccc3C3=NC(CC(=O)NC4CCCCC4)C(=O)N23)c1 (stereo not given)
CC(=O)Nc1cccc(Oc2cc(C#N)c(C#N)cc2N2CCOCC2)c1
Cc1ccc(CNC(=O)CSc2c3c(nc4cc(Cl)ccc24)CCCC3)cc1
COc1ccc(-c2nnc(SCC(=O)NC3CCCCC3)o2)cc1OC
CCc1ccc2nc(N(CCCN(C)C)C(=O)c3ccc4c(c3)OCCO4)sc2c1
Cc1cccc(NC(=O)CSc2nc3c([nH]c4ccccc43)c(=O)n2-c2cc(C)cc(C)c2)c1
Cc1ccc(NC(=O)CSc2nc3c([nH]c4ccccc43)c(=O)n2-c2ccccc2)cc1Cl
COc1ccc(C(=O)/C=C/c2cccnc2)c(OC)c1
CN1CCN(CCCCOc2cccc3ccccc23)CC1
Cc1ccc(NC(=O)CSc2nc3c([nH]c4ccccc43)c(=O)n2-c2ccccc2)c(C)c1
O=C(O)c1ccc2c(c1)C(=O)N(NC(=O)c1ccc(O)cc1)C2=O
O=C(CC1Oc2ccc(Cl)cc2NC1=O)NCc1ccccc1 (stereo not given)
Cc1cc(CO)nn1-c1ccc([N+](=O)[O-])cc1
COc1ccc(/C=C/C(=O)OCC(=O)Nc2cccc(Oc3ccccc3)c2)c(OC)c1
O=C(CN1c2ccccc2S(=O)(=O)c2ccccc21)Nc1cccc(C(F)(F)F)c1
C/C(=N\NC(=O)Cc1ccc(Br)cc1)c1cccnc1
CN1CCN(C2(CNC(=O)COc3ccc(C(C)(C)C)cc3)CCCCC2)CC1
O=C(Cn1c(=O)n(-c2ccc(F)cc2)c(=O)c2sc3ccccc3c21)NC1CCCC1
CCOC(=O)CSC1=Nc2ccccc2C2=NC(CCC(=O)NCc3ccc(F)cc3)C(=O)N12 (stereo not given)
Cc1oc(-c2ccccc2F)nc1CS(=O)CC(=O)NCCN1CCCCC1C (stereo not given)
COc1ccc(CNC(=O)CSc2n[nH]c(-c3ccc(F)cc3)n2)cc1
CCOC(=O)CCc1c(C)c2ccc(OCc3nn[nH]n3)c(C)c2oc1=O
Cc1cc2n(n1)C(c1cc(C(C)(C)C)c(O)cc1O)Nc1ccccc1-2 (stereo not given)
Cc1ccccc1-n1c(SCC(=O)Nc2cccc3ccccc23)nc(O)cc1=O
Cc1ccc(NC(=O)COC(=O)CCc2nc3ccccc3n2-c2ccccc2)c(C)c1
CN(C(=O)CSc1nc2ccc(NC(=O)COc3ccccc3)cc2s1)c1ccccc1
c1ccc(C(c2ccccc2)N2CCN(Cc3nnnn3C3CCCCC3)CC2)cc1
O=C(NCCCc1ccccc1)c1ccc2c(c1)sc1nc(-c3ccc(F)cc3)cn12
Cc1ccc(NC(=O)c2cc3cc(C)ccc3n2C)cc1
CCOc1ccccc1NC(=O)c1ccc2c(c1)CCN2S(=O)(=O)c1ccc(C)cc1
Cc1noc(C)c1/C=N/Nc1ccc2ccccc2n1
COc1ccc(NC(=O)CSc2nc3ncccc3[nH]2)c(OC)c1
CCOC(=O)Cn1c(=O)n(C2CCCCC2)c2nc(-c3cccc(OC)c3)nc(C(N)=O)c21
CCCCN(CC)CCCNC(=O)c1nn(C)c2c1CS(=O)(=O)c1ccccc1-2
Cc1ccc2nc(CN3CCN(S(=O)(=O)c4ccc(C)c(C)c4)CC3)oc2c1
CC(O)c1ccc(OCCN(C)c2ccccn2)cc1 (stereo not given)
Cc1cc(F)ccc1S(=O)(=O)N1CCCOC1CNC(=O)C(=O)NCCC1=CCCCC1 (stereo not given)
O=C(CSc1nnc(-c2ccccc2F)o1)Nc1cccc(C(F)(F)F)c1
O=C(Nc1c(-c2ccc(F)cc2)nc2ccccn12)c1cccc(F)c1
COc1ccc(C(=O)Nc2cccc(C(=O)OCc3cc(=O)n4c5c(sc4n3)CCCC5)c2)cc1
Cc1ccc(C)c(OCC(=O)N2CCN(C(=O)c3ccco3)CC2)c1
Cc1ccccc1CNC(=O)CCc1cn(Cc2ccccc2C)c2ccccc12
CC(CCCc1ccccc1)NC(=O)c1nn(-c2ccc(Cl)cc2)nc1CO (stereo not given)
O=C(NC1CCCC1)C(=O)c1c[nH]c2ccccc12
Cc1ccc(CS(=O)(=O)c2ncc(Cl)c(C(=O)Nc3nnc(C)s3)n2)cc1
CCOc1ccc(CCNC(=O)c2c(C)oc3ncn(C)c(=O)c23)cc1
Cc1nnc(NCc2ccccc2)c2c1nnn2Cc1ccc(F)cc1
CSc1nc2ccc(S(=O)(=O)N3CCc4ccccc43)cc2s1
N#C/C(=C/c1ccc(N2CCOCC2)o1)C(=O)N1CCOCC1
COc1ccccc1C(=O)Nc1c(C(=O)N(C)Cc2ccccc2)sc2nc(C)c(Cl)c(C)c12
Nc1ccc(S(=O)(=O)NC(=O)c2ccccc2)cc1
COc1ccc(C(=O)Nc2ccc3nc(N4CCCCC4)cc(C)c3c2)cc1OC
